Vaccinia mCherry: qHTS for Stage-Specific Inhibitors of Vaccinia Orthopoxvirus: mCherry Reporter Primary qHTS. Vaccinia virus mCherry reporter infection, fluorescence. Potency, µM (highest dose often 36.5 µM), for inactives: at the top dose activity change, negative = inhibition, most hits filed as inhibitors. 310,000 tested, 0.63% active; calls by dose curve; tested in A549 cells; further: nearly all actives have a fitted effect of over 35% in size
Lassa entry inh: qHTS for Inhibitors of binding or entry into cells for Lassa Virus. Lassa virus pseudotype entry inhibition, cell reporter. Potency, µM (titrated, usually from 37.9 µM), for inactives: at the top dose activity change, negative = inhibition, hits mostly inhibitors. 300,000 tested, 1.2% active. AID 540256, 2011; calls by dose curve; tested in HEK293 cells; further: nearly all actives have a fitted effect of over 50% in size
VACV Venus inh: qHTS for Stage-Specific Inhibitors of Vaccinia Orthopoxvirus: Venus Reporter Primary qHTS; 330,000 tested, 0.46% active; Potency, µM (highest dose often 36.5 µM), for inactives: at the highest dose activity change, negative = inhibition, actives largely listed as inhibitors; Vaccinia virus Venus reporter expression, fluorescence; calls by dose curve; tested in A549 cells; further: nearly all actives have a fitted effect of over 30% in size
Marburg entry inh: qHTS for inhibitors of binding or entry into cells for Marburg Virus. AID 540276, 2011. Potency, µM (titrated, usually from 37.8 µM), for inactives: at the highest dose activity change, negative = inhibition, actives largely listed as inhibitors. 300,000 tested, 1.8% active. Marburg virus pseudotyped entry inhibition, cell reporter; calls by dose curve; tested in HEK293 cells
An asterisk follows results filed as active; i = inactive; ? = inconclusive; / = not tested or not shown; ! = not confirmed by another sample; [ ] = another dose, or the depositor's remark. Sampled rows, rich in hits. Any-hit rate of the full collection: about 2.5%. On the % scale 0 is the no-effect control and ±100 the full control effect; potency means the concentration at half of the fitted maximal effect.

SMILES	Vaccinia mCherry	Lassa entry inh	VACV Venus inh	Marburg entry inh
Cc1cc(C)cc(N2C(=O)NC(=O)/C(=C\c3cccn3-c3ccccc3)C2=O)c1	?	?	14µM*	?
N#CC(=C(/N)Sc1ccccc1N)/C(C#N)=C(\N)Sc1ccccc1N	-13%[60.7 µM]	/	-11%	?
Cc1ccc(C(=O)CSc2nnc3c4ccccc4nc(C(C)(C)C)n23)cc1	-4%	?	-8%	6.3µM*
COc1ccc(C(CNC(=O)c2cccc(Br)c2)N2CCCC2)cc1 (stereo not drawn)	/	?	/	12µM*
Cc1cc(NC(=O)CCC(=O)N(Cc2cccs2)C(C(=O)NC2CCCC2)c2cccnc2)no1 (stereo not drawn)	/	6%	/	6%
COc1ccc(-c2ccn(-c3cccc(F)n3)n2)cc1	-27%	?	-21%	10µM*
O=Nc1c(O)c2ccccc2c2ccccc12	?	/	10µM*	/
COc1cccc(C(=O)NC2CCN(C(=O)N3c4ccccc4Sc4ccccc43)CC2)c1	-20%	?	-14%	10µM*
Cc1ccn2cc(-c3cc4ccccc4oc3=O)nc2c1	0%	1.6µM*	0%	?
C#CCOCCOCCOCCNc1nc(N2CCN(C(=O)CCCCCCCCCCNC(=O)[C@@H](CCSC)n3cc(CCO)nn3)CC2)nc(N2CCN(C(=O)CCCCCCCCCCNC(=O)[C@H](CCCN=C(N)N)n3cc(C[C@@H](C)CC)nn3)CC2)n1	?	/	10µM*	/
COc1ccc2cc(-c3nc4ccc(C(=O)O)cc4[nH]3)c(=O)oc2c1	-15%	10µM*	-11%	/
CCc1cccc2c(C(=S)N3CCOCC3)c[nH]c12	-4%	-10%[46.1 µM]	-13%	?
CC(C)c1ccc(OCCCCN2CCCCC2)cc1	i	18%	-3%	11µM*
O=C(NC1(Cc2ccccc2)CCN(Cc2ccc(-c3ccccc3)cc2)C1=O)c1ccccc1 (stereo not drawn)	11µM*	/	?	-1%
COc1cccc(OC)c1OCCNCC1CSc2ccccc2O1 (stereo not drawn)	i	?	-8%	26µM*
COC(=O)c1nn(-c2ccc3c(c2)CCN3C(C)=O)cc1O	/	2.6µM*	/	?
CCNc1ccc(/C=C/c2ccnc3ccccc23)cc1	-14%	/	15%	/
O=[N+]([O-])/C=C/c1cc2ccccc2[nH]1	-17%	/	-26%	/
CC(C)=CCC12CC3[C@@H](O)C(C(=O)c4ccccc4)(C1=O)C(=O)C(CC=C(C)C)(C2=O)C3(C)C (stereo partly drawn)	/	?	/	-26%[14.2 µM]
Cc1ccc(C23CC4CC(CC(CC(=O)N5CCOCC5)(C4)C2)C3)cc1	/	8.2µM*	/	?
S=C(NCCCN(Cc1ccc(Cl)cc1)c1ccc(Br)cn1)NCc1ccc2nc[nH]c2c1	-20%	/	-23%	/
COC(=O)CC1C(=O)NCCN1C(=O)CN1Cc2ccccc2OC(c2ccccc2)C1 (stereo not drawn)	-9%	/	-7%	/
CC1(C)Nc2cccc3c(N=Nc4ccc(N=Nc5ccccc5)c5ccccc45)ccc(c23)N1	-12%	/	-16%	/
CCNc1c2c(oc(=O)c1N)CCCC2	/	/	/	5%
Cc1ccccc1C1(CC(=O)N2CCOCC2)CC(=O)N(Cc2cccnc2)C1=O (stereo not drawn)	-5%	/	0%	/
SMILES	Vaccinia mCherry	Lassa entry inh	VACV Venus inh	Marburg entry inh
CN1C[C@@H](O)[C@@H](O)[C@@H](O)[C@@H]1CO	/	/	/	22%
COc1cccc(NC(=O)c2ccc(NCCCN3CCC(C)CC3)c([N+](=O)[O-])c2)c1	i	-15%[46.1 µM]	-16%	4µM*
CN1CCCC(CNC(=O)c2cnn(-c3ncc4c(n3)-c3ccccc3CC4)c2C2CC2)C1 (stereo not drawn)	-19%	/	-1%	/
Cc1cc(N/N=C/c2ccccc2[N+](=O)[O-])nc(-n2nc(C)cc2C)n1	10µM*	?	?	?
O=S1(=O)CCO[C@H]2CCCC[C@@H]2N1Cc1ccccc1F	i	/	-11%	/
CCOC(=O)Nc1ccc2c(c1)C(=NNC(N)=S)c1ccccc1-2	11µM*	?	16µM*	13µM*
CC1CCN(C(=O)CN2C(=O)c3ccccc3S2(=O)=O)CC1	-11%	7.9µM*	-11%	?
CC(=O)NCc1ccc(C(=O)CCl)s1	-20%	?	-1%	4.5µM*
C#CC[C@@]1(C(=O)OC)C=C[C@@H](C)[C@H](c2ccccc2Br)N1C(=O)C(F)(F)F	/	/	/	-2%[14.2 µM]
ON=C1c2cc(OCCN3CCCCC3)ccc2-c2ccc(OCCN3CCCCC3)cc21	?	?	8.9µM*	3.2µM*
CN(C)c1ccc(/C=C/c2ccnc3ccc(F)cc23)cc1	-39%	/	-42%	/
Cc1cc(Cl)c(S(=O)(=O)N2CCN(c3ccc(F)cc3)CC2)cc1OCC(N)=O	-7%	9%	-27%	4%
CC(=O)OC(C)(C)/C=C/C(=O)[C@](C)(O)C1[C@H](O)C[C@@]2(C)C3CC=C4C(C=C(O[C@@H]5O[C@H](CO)[C@@H](O)[C@H](O)[C@H]5O)C(=O)C4(C)C)[C@]3(C)C(=O)C[C@]12C (stereo partly drawn)	-12%	/	22µM*	/
CCCCCCCCCCCCCCCC(=O)OCC1OC(n2ccc(N)nc2=O)C(O)C1O (stereo not drawn)	?	-10%	?	2%
COc1ccccc1NS(=O)(=O)c1ccc(Cl)cc1	/	16%	/	12%
O=C(NCC1Cc2cccc(-c3cncnc3)c2O1)C1CC1 (stereo not drawn)	-3%	/	0%	/
Oc1ccc(CN2CCN(Cc3ccccc3)CC2)c2cccnc12	/	?	/	-13%
CCN1CCN(c2ccc(S(=O)(=O)N3CCCCC3)cc2NC(=O)c2ccc([N+](=O)[O-])s2)CC1	8.9µM*	?	10µM*	?
CC(C)N(CC(=O)Nc1ccc(Cl)cc1C(F)(F)F)C(=O)CCl	?	?	-24%	10µM*
Cc1c(C(=O)N2CCN(c3ccccc3F)CC2)sc2ncn(CC(=O)N3CCOCC3)c(=O)c12	i	0%	-11%	-12%
COC(=O)C1=C(C)N(Cc2ccccc2)C(=NCCc2ccc(O)cc2)NC1c1ccc(Br)cc1 (stereo not drawn)	/	/	/	2%[14.2 µM]
COc1ccc(N/N=C(/C(N)=O)C2=NC(C)(C)Cc3ccccc32)cc1	14µM*	?	?	?
COC(=O)NC(=C(Cl)Cl)S(=O)(=O)c1ccccc1	/	13µM*	?	?
COc1ccc(-c2csc(N(CCCN(C)C)C(=O)c3ccccc3C)n2)cc1	?	10µM*	?	?
CCN(CC)CCCn1c(C)cc2c(c1=O)C(c1cccc(Cl)c1)C(C#N)=C(N)O2 (stereo not drawn)	/	?	-9%	11µM*
